# Screening data: PubChem BioAssay, The Scripps Research Institute Molecular Screening Center
# hcDAF-12 act: activators of H. contortus DAF-12 nuclear receptor; activation, % at 6.8 µM; 370,000 tested, 1.4% active; HEK293 hcDAF-12 lit1-tk-luc reporter, luminescence; 0% DMSO, 100% Δ7-dafachronic acid;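 active = activation above the mean of all tested compounds plus 3 SD, cut at about 5.5% in these data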;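 note: 100% = response to 3 µM Δ7-dafachronic acid high control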
# ssDAF12 agonist: activators of S. stercoralis DAF-12 nuclear receptor | HEK293 ssDAF-12/GRIP1 lit1-tk-luc reporter, luminescence; % of 3 µM dafachronic acid response | activation, % at 6.8 µM | 370,000 tested, 1% active | AID 652126;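 active = activation above the mean over all tested compounds plus 3 SD, cut at about 0.9% in these data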;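 note: 0% = DMSO-only wells and 100% = 3 µM delta7-dafachronic acid wells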
# DAX1 inh-1: inhibits human nuclear receptor DAX1. P51843. HEK293 Gal4-DAX1 luciferase reporter, luminescence. inhibition, % at 6.75 µM. 340,000 tested, 0.99% active;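 active = inhibition above the mean over all tested compounds plus 3 SD, cut at about 4.2% in these data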;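 note: 0% = DAX1-transfected cells with DMSO and 100% = empty-vector control cells with DMSO; inhibition shows as a rise in luminescence from relieved DAX1 repression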
# DAX1 inh-2: blocks DAX1 repression of SF-1 activated StAR promoter. HEK293T StAR-luciferase reporter, SF-1/DAX-1 repression relief. inhibition, % at 6.8 µM. 370,000 tested, 1.1% active;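 active = inhibition above the mean over all tested compounds plus 3 SD, cut at about 3.6% in these data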;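 note: 0% = DAX-1 cells with DMSO and 100% = cells lacking DAX-1 with DMSO; higher inhibition means more luminescence from relief of DAX-1 repression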
# hgDAF-12 ag: activates the H. glycines DAF-12 receptor ligand-binding domain; activation, % at 6.8 µM; HEK293 GAL4-hgDAF12 UAS-luciferase reporter, agonist luminescence; normalized to butyrate control; 370,000 tested, 1.8% active;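 active = activation above a cutoff set at the mean of all screened compounds plus 3 SD, cut at about 10% in these data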;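 note: 0% = DMSO wells and 100% = sodium butyrate wells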
# LXR ag: LXR-beta agonism as hcDAF-12 counter-screen | shares compounds with hcDAF-12 act | AID 743027 | activation, % at 6.8 µM | HEK293 Gal4-LXR tk-luc reporter, luminescence, 24 h; normalized: DMSO 0%, positive control 100% | 3,400 tested, under 10 active;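 active = mean percent activation of the reporter above a cutoff set as the average over tested compounds plus their standard deviation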
# Target sequence (P55055 whole entry, looked up, the tested form may be a part): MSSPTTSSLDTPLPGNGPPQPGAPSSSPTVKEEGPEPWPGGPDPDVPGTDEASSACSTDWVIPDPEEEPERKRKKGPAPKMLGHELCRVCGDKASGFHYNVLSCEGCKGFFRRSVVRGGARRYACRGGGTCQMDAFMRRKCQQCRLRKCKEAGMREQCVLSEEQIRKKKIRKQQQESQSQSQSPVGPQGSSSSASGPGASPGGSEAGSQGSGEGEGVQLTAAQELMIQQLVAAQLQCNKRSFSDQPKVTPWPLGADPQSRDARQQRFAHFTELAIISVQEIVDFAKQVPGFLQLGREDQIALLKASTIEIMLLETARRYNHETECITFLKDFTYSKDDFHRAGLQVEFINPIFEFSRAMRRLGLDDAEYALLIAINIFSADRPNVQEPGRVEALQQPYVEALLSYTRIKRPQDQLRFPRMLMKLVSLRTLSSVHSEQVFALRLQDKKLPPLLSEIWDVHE
# hcDAF12 conf: hcDAF-12 agonism, confirmation assay; shares compounds with hcDAF-12 act; HEK293 hcDAF-12 lit1-tk-luc reporter, luminescence; % of Δ7-dafachronic acid response; activation, % at 6.8 µM; 3,400 tested, 61% active; AID 743032;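 active = mean activation across triplicate tests above the threshold derived from the earlier primary screen, cut at about 5.5% in these data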;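 note: 0% = DMSO only wells and 100% = 3 µM Δ7-dafachronic acid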
# hgDAF12 ag: confirmation of H. glycines DAF-12 agonists | AID 743050 | activation, % at 6.8 µM | shares compounds with hgDAF-12 ag | HEK293 GAL4-hgDAF12 luciferase reporter, agonist mode; percent of butyrate response | 3,300 tested, 80% active;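 active = mean activation over triplicate wells above the hit cutoff derived from the earlier primary screen, cut at about 11% in these data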;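 note: 0% = DMSO low control and 100% = 2 mM sodium butyrate high control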
# LXR ag 2: counter-screen for DAF-12 agonists: agonists of human LXR-beta; shares compounds with hgDAF-12 ag; HEK293 Gal4-LXR luciferase reporter, 24 h; activation, % at 6.8 µM; 3,300 tested, under 10 active;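 active = mean activation of the triplicate above a set limit carried over from the primary screen, none filed active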
# * = called active by the depositor; . = not tested or not shown. Only some compounds are listed: those with a hit (about 4.1% of all), similar ones and a draw of the others.
SMILES,hcDAF-12 act,ssDAF12 agonist,DAX1 inh-1,DAX1 inh-2,hgDAF-12 ag,LXR ag,hcDAF12 conf,hgDAF12 ag,LXR ag 2
CCOC(=O)CNC(=O)CSc1nc2c(C)cccc2cc1CC,0,-1,.,0,-1,.,.,.,.
Cc1cccc(NC(=O)c2cccnc2)c1C,0,-1,-1,0,0,.,.,.,.
Cc1ccnc(NC(=O)c2ccc(Br)s2)c1,14*,1.6*,2,3,20*,1,9.3*,17*,1
Cc1cc2nc(-c3ccc[nH]c3=O)[nH]c2cc1C,7.6*,1.2*,-5,3,15*,2,7.9*,12*,1
O=C(Nc1ccon1)c1ccc(OC2CCCC2)cc1,7.2*,0,0,4.5*,14*,1,5,14*,1
COc1ccc(S(=O)(=O)N2CCCCCC2)cc1C(=O)N(C)CC(=O)Nc1ccccc1C(F)(F)F,-2,-2,0,-1,2,.,.,.,.
Cc1cc(-c2csc(Nc3ccccn3)n2)ccc1F,15*,1.7*,4,2,17*,2,12*,19*,1
COc1cccc(-c2nc3ccccc3s2)c1,15*,1.7*,1,4.4*,17*,2,11*,27*,1
Cc1ccc2cc(NC(=O)c3cccc(F)c3)ccc2n1,8.2*,0,3,3,15*,1,4,20*,1
O=C(Nc1ccc(Cl)cn1)c1ccccc1F,6.6*,1.2*,2,3,15*,1,7.8*,18*,1
CCC(=O)N[C@H]1C[C@@H]2O[C@@H](CO)CC[C@@H]2O[C@@H]1CCc1ccc(-c2cccc(OC)c2)cc1,0,-1,.,-1,1,.,.,.,.
c1ccc(-c2nc3c4ccccc4ccn3c2CN2CCCCC2)cc1,3,0,1,0,4,.,.,.,.
Cc1ccc(Cl)c(N/C=C/C(=O)c2ccccc2)c1,13*,2.9*,3,3,15*,2,16*,26*,1
CCN1CCN(Cc2ccc(NC(=O)c3cccc(-c4ccc5nc(NC(=O)C6CC6)sc5n4)c3)cc2C(F)(F)F)CC1,0,-2,.,-3,0,.,.,.,.
CCOC(=O)c1csc(-c2sccc2Br)n1,7.0*,0.9*,3,3,16*,1,5.8*,16*,1
COc1ccc(C2=Nc3ccccc3N(C(=O)c3ccc4ncccc4c3)C2C(=O)NC2CCCC2)cc1 (configuration not stated),9.7*,2.3*,.,2,18*,1,10*,12*,0
Cc1ccc(/C(=N/Nc2ncnc3ccccc23)C(=O)O)cc1,17*,1.9*,3,3.7*,18*,0,6.3*,12*,0
CC(Oc1ccc(Cl)cc1Cl)C(=O)NNC(=O)c1cccnc1 (configuration not stated),-2,-1,0,2,0,.,.,.,.
Cc1ccc(S(=O)(=O)N2CCC(C(=O)NCc3ccccc3CN3CCCC3)CC2)cc1,0,-1,0,-1,-1,.,.,.,.
COC(=O)N1C[C@H](OCc2cn(-c3ccc(OC)cc3)nn2)[C@H]2C[C@@H]1c1ccccc1O2,0,-1,.,-1,-4,.,.,.,.
CN1CCC(N[C@@H](Cc2ccccc2)C(=O)NCCCc2ccccc2)(C(=O)NCCc2c[nH]c3ccccc23)CC1,-1,-1,.,.,2,.,.,.,.
O=C(NCCCn1ccnc1)c1cc(-c2cccs2)on1,7.6*,0,4,-1,53*,0,4,51*,0
C(=C\c1nc2ccccc2[nH]1)/c1ccccc1,7.2*,1,-4,2,14*,2,8.1*,18*,1
CCCc1ccc(S(=O)(=O)N2CCN(C(C)C(=O)NCc3ccc(OC)cc3)CC2)cc1 (configuration not stated),-3,-2,0,-2,-1,.,.,.,.
Cc1ccc(NC(=O)CSc2nc(=O)n(CCCN3CCOCC3)c3c2CCCC3)c(C)c1,-1,-1,-1,-1,-2,.,.,.,.
SMILES,hcDAF-12 act,ssDAF12 agonist,DAX1 inh-1,DAX1 inh-2,hgDAF-12 ag,LXR ag,hcDAF12 conf,hgDAF12 ag,LXR ag 2
O=C(Nc1ccc(C(O)(C(F)(F)F)C(F)(F)F)cc1)c1ccc(Cl)c([N+](=O)[O-])c1,-2,-1,-1,-1,4,.,.,.,.
Cc1ccc(C2=NN=C(NC(=O)CSc3nncn3C)SC2)cc1,0,-1,-1,-3,4,.,.,.,.
Cc1ccsc1/C=N/Nc1nc2ccccc2[nH]1,9.9*,-1,0,3.7*,14*,1,5,14*,1
CCN1CCN(Cc2ccc(NC(=O)Nc3ccccc3)cc2)CC1,.,.,3,.,.,.,.,.,.
Cc1nnc(NC(=O)c2cc(-c3ccco3)nc3ccccc23)s1,0,0,1,-1,-1,.,.,.,.
CC(=O)Nc1ccc2nc(NC(=O)c3cccs3)sc2c1,6.7*,1.8*,3,4.2*,21*,1,9.2*,13*,1
Cc1cccc(N/C=C/C(=O)c2ccc(Cl)cc2)c1,6.6*,0,4.7*,2,14*,2,6.9*,22*,1
CCSc1nc(=S)n(Cc2ccccc2)c(C)c1C(C)=O,-1,-1,-1,0,-1,.,.,.,.
C=CCN1[C@@H](Cc2ccccc2)COc2cccc(F)c2S1(=O)=O,-2,-2,.,-1,0,.,.,.,.
COc1ccc(C(=O)N=c2nc3ccccn3s2)cc1,14*,1.3*,-1,3,17*,1,6.0*,11*,1
O=C(Nc1ccc2ccccc2n1)c1ccc(Cl)cc1,10*,1,3,1,15*,2,7.0*,19*,1
COC(=O)C1=C(C)N(Cc2cccc(C(F)(F)F)c2)C(=NCc2ccc(OC)cc2)NC1c1cccc(F)c1 (configuration not stated),3,-1,.,0,-1,.,.,.,.
CCNC(=O)N1CCN(c2ccc(N3CCN(Cc4ccccc4)[C@@H](C)C3)c(C)c2)[C@@H](C)C1,-3,-1,.,-2,-5,.,.,.,.
Cc1noc(C)c1S(=O)(=O)N1CCC(C(N)=O)CC1,-1,-1,0,0,-1,.,.,.,.
CCOc1ccc(CCN2C(=O)C(=O)N([C@@H](CC(C)C)CN3CCC[C@@H]3CN3C(=O)C(=O)NC[C@@H]3Cc3ccccc3)C[C@@H]2Cc2ccc(O)cc2)cc1,0,-1,0,-1,0,.,.,.,.
O=C(Nc1ccc2ccccc2n1)c1ccccc1Br,16*,3.8*,1,2,19*,1,9.5*,18*,1
